Inconclusive results are not listed. Where a call stands in place of a potency, no number is given. Calls of active or inactive are those of the source. Unless noted, calls follow the shape of the dose curve; as a rule, active = well fitted curve in the direction sought with a large enough effect; inconclusive = small, poorly fitted or top-dose-only effect, or another doubt; inactive = no such curve, though single readings can be large; an effect the other way counts as inactive or inconclusive.
Tested on: not listed separately
Assay: Primary qHTS for small molecule stabilizers of the endoplasmic reticulum resident proteome: Secreted ER Calcium Modulated Protein (SERCaMP) assay (AID 1508630)
Settings: SH-SY5Y GLuc-SERCaMP (Gaussia luciferase released on ER calcium loss) secretion, thapsigargin, luminescence; series mostly up to 38.4 µM
Summary of the method: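 GLuc-SERCaMP-expressing SH-SY5Y cells, pretreated 16 h with compound, are challenged with thapsigargin to empty ER calcium stores; after 4 h, coelenterazine is added directly to the medium and luminescence is imaged.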

SMILES | Potency
CC(CC(C#N)(c1ccccc1)C(C)C)N(C)C (stereo not given) | inactive
Cc1cc(O)c2c(O)c3c(O)cccc3cc2c1 | inactive
N[C@@H](Cn1ccc(=O)c(O)c1)C(=O)O | inactive
COc1ccc(OC(=O)N(CC(=O)O)Cc2ccc(OCCc3nc(-c4ccccc4)oc3C)cc2)cc1 | inactive
COCCc1ccc(OCC2CO2)cc1 (stereo not given) | inactive
CCCCC(CC)COC(=O)c1ccccc1C(=O)O (stereo not given) | inactive
CCN(CC)CCNC(=O)c1ccc(NS(C)(=O)=O)cc1 | inactive
CCCCCCn1c(=O)c2c(ncn2C)n(C)c1=O | inactive
Cc1nc(N)nc(N)c1-c1ccc(Cl)c(Cl)c1 | inactive
CCCCNc1ccc(C(=O)OCCN(CC)CC)cc1 | inactive
C/C=C(/C(=C/C)c1ccc(OC(C)=O)cc1)c1ccc(OC(C)=O)cc1 | inactive
CO[C@@H]1[C@@H](OC)[C@H](C)[C@@](O)(CC(=O)O)O[C@H]1[C@H](C)[C@H]1O[C@@]2(CC[C@@](C)([C@H]3CC[C@@](C)([C@@H]4O[C@@H]([C@H]5O[C@](C)(O)[C@H](C)C[C@@H]5C)C[C@@H]4OC4C[C@H](OC)[C@@H](OC)[C@H](C)O4)O3)O2)C[C@H](O)[C@H]1C (stereo not given in full) | inactive
O=C(O)c1ccccc1Nc1cc(Cl)ccc1C(=O)O | inactive
O=C(CS(=O)Cc1ccco1)NC/C=C\COc1cc(CN2CCCCC2)ccn1 (stereo not given) | inactive
NC(N)=NCCCCN=C(N)N | inactive
COc1cc(OC)nc(O[C@H](C(=O)O)C(OC)(c2ccccc2)c2ccccc2)n1 | inactive
CC(C)=CCNc1ncnc2c1ncn2[C@@H]1O[C@H](CO)[C@@H](O)[C@H]1O | inactive
CN(CC1(C)CCCO1)S(=O)(=O)c1ccc(Cl)c(S(N)(=O)=O)c1 (stereo not given) | inactive
COc1ccc(-n2nc(CCC(=O)N(C)O)cc2-c2ccc(Cl)cc2)cc1 | inactive

SMILES | Potency
CC(C)=CCC/C(C)=C/CC/C(C)=C/C(=O)OCC(=O)[C@@]1(O)CC[C@H]2[C@@H]3CCC4=CC(=O)C=C[C@]4(C)[C@H]3[C@@H](O)C[C@@]21C | inactive
O=C(Nc1ccc(Cl)cc1)Nc1ccc(Cl)c(C(F)(F)F)c1 | inactive
COC(=O)C1=C(C)NC(COC(N)=O)=C(C(=O)OC(C)C)C1c1cccc(Cl)c1Cl (stereo not given) | inactive
Cc1cc(CCCOc2c(C)cc(-c3noc(C(F)(F)F)n3)cc2C)on1 | inactive
CC1CCCCN1CCCOC(=O)c1ccc(OC2CCCCC2)cc1 (stereo not given) | inactive
c1ccc(C(O[C@H]2CCCN(CCc3ccc4c(c3)OCO4)C2)c2ccccc2)cc1 | inactive
Cc1ccccc1N1CCN(CCc2nnc3n2CCCC3)CC1 | inactive
CCOC(=O)NNc1nncc2ccccc12 | inactive
O=C(Nc1ccc(Cl)cc1)Nc1ccc(Cl)c(Cl)c1 | inactive
Brc1ccc([C@H]2CN3CCSC3=N2)cc1 | inactive
CC(NCCC(c1ccccc1)c1ccccc1)c1ccccc1 (stereo not given) | inactive
CNC[C@H](O)[C@@H](O)[C@H](O)[C@H](O)CO | inactive
CCCCCCCCCCCC[N+](C)(C)Cc1ccccc1 | inactive
Cc1cccc(C)c1NC(=O)c1ccc(N)cc1 | inactive
CCOC(=O)C1=C(C)NC(C)=C(C(=O)OCC)C1c1ccccc1/C=C/C(=O)OC(C)(C)C | inactive
C[C@@H]1CCC[C@H](C)N1CCCC(O)(c1ccccc1)c1ccccn1 (stereo not given in full) | inactive
CCOC(=O)C(=O)CCCCCCl | inactive
COc1ccccc1N1CCN(CCN2C(=O)CC3(CCCC3)CC2=O)CC1 | inactive

Biological target: Cytochrome P450 2D6 (Homo sapiens) (UniProt P10635)
Sequence (P10635 whole entry, looked up): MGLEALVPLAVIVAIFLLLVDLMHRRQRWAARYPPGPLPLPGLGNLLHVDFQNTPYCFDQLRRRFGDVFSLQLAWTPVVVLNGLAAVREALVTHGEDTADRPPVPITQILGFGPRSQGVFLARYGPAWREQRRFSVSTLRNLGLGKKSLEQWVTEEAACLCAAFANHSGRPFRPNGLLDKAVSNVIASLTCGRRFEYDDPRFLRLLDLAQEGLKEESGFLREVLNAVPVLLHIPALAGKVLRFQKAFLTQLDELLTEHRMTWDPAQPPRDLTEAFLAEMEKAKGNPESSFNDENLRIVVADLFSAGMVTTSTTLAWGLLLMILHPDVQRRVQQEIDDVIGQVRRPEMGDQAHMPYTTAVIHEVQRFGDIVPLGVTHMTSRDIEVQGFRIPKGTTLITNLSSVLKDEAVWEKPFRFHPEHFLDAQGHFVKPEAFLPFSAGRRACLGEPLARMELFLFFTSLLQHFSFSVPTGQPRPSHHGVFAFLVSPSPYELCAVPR
Assay: Cytochrome P450 family 2 subfamily D member 6 (CYP2D6) small molecule antagonists: luciferase biochemical (cell-free) qHTS assay (AID 1645840; active = well fitted curve in the direction sought with a large enough effect in the repeat runs; an effect the other way counts as inactive or inconclusive; also: nearly all actives have a fitted effect of over 55% in size; also: potency is read from the fitted curve at half-maximal effect)
Settings: P450-Glo CYP2D6 enzyme, luciferin luminescence, 1 h; series mostly up to 57.4 µM
Summary of the method: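 P450-Glo luminescent screen: recombinant CYP2D6 enzyme–proluciferin substrate mix preincubated with compound 10 min at room temperature, then NADPH regeneration added for 1 h at room temperature. Detection reagent added for 20 min; luciferin light read as relative luminescence units.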

SMILES | Potency
CC(CC(C#N)(c1ccccc1)C(C)C)N(C)C (stereo not given) | 8.71 µM (active)
Cc1cc(O)c2c(O)c3c(O)cccc3cc2c1 | inactive
COCCc1ccc(OCC2CO2)cc1 (stereo not given) | inactive
CCCCCCn1c(=O)c2c(ncn2C)n(C)c1=O | inactive
CCCCNc1ccc(C(=O)OCCN(CC)CC)cc1 | 3.47 µM (active)
C/C=C(/C(=C/C)c1ccc(OC(C)=O)cc1)c1ccc(OC(C)=O)cc1 | inactive
CO[C@@H]1[C@@H](OC)[C@H](C)[C@@](O)(CC(=O)O)O[C@H]1[C@H](C)[C@H]1O[C@@]2(CC[C@@](C)([C@H]3CC[C@@](C)([C@@H]4O[C@@H]([C@H]5O[C@](C)(O)[C@H](C)C[C@@H]5C)C[C@@H]4OC4C[C@H](OC)[C@@H](OC)[C@H](C)O4)O3)O2)C[C@H](O)[C@H]1C (stereo not given in full) | inactive
O=C(O)c1ccccc1Nc1cc(Cl)ccc1C(=O)O | inactive
COc1cc(OC)nc(O[C@H](C(=O)O)C(OC)(c2ccccc2)c2ccccc2)n1 | inactive
CC(C)=CCNc1ncnc2c1ncn2[C@@H]1O[C@H](CO)[C@@H](O)[C@H]1O | inactive
CN(CC1(C)CCCO1)S(=O)(=O)c1ccc(Cl)c(S(N)(=O)=O)c1 (stereo not given) | inactive
COc1ccc(-n2nc(CCC(=O)N(C)O)cc2-c2ccc(Cl)cc2)cc1 | 4.9 µM (active)
O=C(Nc1ccc(Cl)cc1)Nc1ccc(Cl)c(C(F)(F)F)c1 | 13.8 µM (active)
COC(=O)C1=C(C)NC(COC(N)=O)=C(C(=O)OC(C)C)C1c1cccc(Cl)c1Cl (stereo not given) | 19.5 µM (active)
CC1CCCCN1CCCOC(=O)c1ccc(OC2CCCCC2)cc1 (stereo not given) | 11 µM (active)
c1ccc(C(O[C@H]2CCCN(CCc3ccc4c(c3)OCO4)C2)c2ccccc2)cc1 | 0.0123 µM (active)
Cc1ccccc1N1CCN(CCc2nnc3n2CCCC3)CC1 | 13.8 µM (active)
O=C(Nc1ccc(Cl)cc1)Nc1ccc(Cl)c(Cl)c1 | inactive
CC(NCCC(c1ccccc1)c1ccccc1)c1ccccc1 (stereo not given) | 0.0871 µM (active)
CNC[C@H](O)[C@@H](O)[C@H](O)[C@H](O)CO | inactive
CCCCCCCCCCCC[N+](C)(C)Cc1ccccc1 | 0.195 µM (active)
Cc1cccc(C)c1NC(=O)c1ccc(N)cc1 | inactive
C[C@@H]1CCC[C@H](C)N1CCCC(O)(c1ccccc1)c1ccccn1 (stereo not given in full) | 0.871 µM (active)
